Test results from ChEMBL document CHEMBL3988442, “University of Dundee, Small-Polar-MMV Screening Library” (2021).
The whole screen tested about 48,000 compounds, of which about 13,000 (27%) showed an effect of 50% or more. This is one part of the list.

tested on: Wolbachia pipientis; experiment: Anti-Wolbachia Cell-Based Screen; assay type: functional; set-up: scale not given: in the data most compounds retested in dose-response had high values; conditions: 5 µM

Row | SMILES | Percent Effect
1 | CCCOC(C)C(=O)N1CCC(O)(c2ccc3nc(C)ccc3c2)CC1 (stereo not drawn) | -16.84%
2 | Cc1cccc(-c2noc(CN3CCOCC3C)n2)c1 (stereo not drawn) | 119.9%
3 | COCC(C)N(Cc1ccccc1OC)C(=O)c1cc(C)[nH]c(=O)c1 (stereo not drawn) | -10.95%
4 | O=C1NCCO[C@H]2CN(C(=O)CCc3ccc(Cl)cc3)CC[C@@H]12 | 1.273%
5 | O=S1(=O)CCC(n2cc(CNc3ccccc3Br)cn2)C1 (stereo not drawn) | 3.444%
6 | CC(C)c1nnc2n1CCN(C(=O)c1cnc(C3CC3)s1)C2 | -14.42%
7 | Cc1ccc(NC(=O)N2CCOC(C(N)=O)C2)cc1C(F)(F)F (stereo not drawn) | 103.5%
8 | CC(C)Oc1ncc(C(=O)N2CCC(NC(=O)C3CC3)CC2)cc1Cl | -2.3%
9 | COCCO[C@H]1CCN(Cc2ccoc2)[C@H]1Cc1cccnc1 | 85.57%
10 | Cc1cc(N2CCc3c(ncn3C)C2)nc(N)n1 | -0.5866%
11 | CN1CC[C@H](N(Cc2ccccc2)Cc2ccccc2)C[C@H](O)C1 | 97.14%
12 | CN(Cc1cnn(C)c1)C(=O)C1COc2ccccc2C1 (stereo not drawn) | -7.691%
13 | CN(C)C(C(=O)NCC(F)(F)F)c1cccc(F)c1 (stereo not drawn) | -4.686%
14 | CCN1CC2(CC1=O)CN(Cc1cnn(C)c1)CCN(C(C)=O)C2.O=C(O)C(F)(F)F (stereo not drawn) | 1.894%
15 | COCc1nnn2c1CN(C(=O)c1c[nH]cn1)CCC2 | -0.6058%
16 | Cc1cc2n(n1)CC(CNCc1ccc(-n3cccn3)nc1)CN2 (stereo not drawn) | -3.824%
17 | O=C(C1CCCCO1)N1CCc2ncnc(NCCO)c2CC1 (stereo not drawn) | -13.54%
18 | CNC(=O)CCN1CCN(C(C)c2ccc(Cl)cc2)CC1 (stereo not drawn) | 7.005%
19 | Cc1ccc2nc(N3CCN(CC(=O)NC(C)C)CC3)cc(C)c2c1 | 5.586%
20 | Cc1nn(-c2ccccc2)c(C)c1-c1ccnc(N2CCCNCC2)n1 | 14.93%
21 | Fc1ccc(-c2nnc(CN3CCn4c(nnc4C4CC4)C3)o2)cc1 | -8.144%
22 | CC(=O)NC1CCN(c2nc(N(C)C)nc3c2CCN(C(C)=O)C3)CC1 | 3.638%
23 | Cc1nnc(CN2CCCCC2c2nc(-c3ccccc3)no2)s1 (stereo not drawn) | -13.6%

Row | SMILES | Percent Effect
24 | N#Cc1cccc(CS(=O)(=O)NCCC(O)c2ccccc2)c1 (stereo not drawn) | 7.655%
25 | Cc1cc(C)cc(Nc2nc(C)cc(=O)n2CC(=O)NC(C)C)c1 | 102.2%
26 | CCn1nc(C)cc1C(=O)N1C[C@@H]2C[C@@H](c3nnc(C)[nH]3)O[C@@H]2C1 | 102%
27 | CCc1cc(N2CCC(NCc3ccc(C)o3)CC2)ncn1 | 91.75%
28 | O=C(CCCc1cn[nH]c1)N1C[C@@H](CN2CCCCCC2)[C@@H](CO)C1 | 0.3132%
29 | O=C(c1cn(-c2ccccc2Cl)nn1)N1CCCSCC1 | 0.4154%
30 | Cc1ncoc1C(=O)N1CC[C@@H](O)[C@@H](O)[C@H](N2CCC(F)(F)CC2)C1 | 142%
31 | O=C1CC(c2ccc(C(=O)O)cc2)c2ncn(-c3ccccc3Cl)c2N1 (stereo not drawn) | 2.095%
32 | CC(C)NC(=O)c1cc2c(s1)CCN2c1ncccn1 | 92.76%
33 | O=C(N[C@H]1CCCC[C@@H]1O)c1cccc(-c2nc3ccccc3[nH]2)c1 | 102.7%
34 | CCc1nc(C)cn1C(=O)Nc1ccccc1 | 107.6%
35 | O=C(Nc1ccc(Cn2cccn2)cc1)N1CCC(CO)CC1 | 5.025%
36 | Cc1ccc([C@@H]2CN(C(=O)c3cc(C)no3)C[C@H]2NC(=O)C2CC2)cc1 | -6.322%
37 | CCc1ccc(CN(C)C(=O)C2CC(=O)N(c3cccc(O)c3)C2)nc1 (stereo not drawn) | -3.145%
38 | COc1ccc(C(=O)Nc2ccccc2C(C)C)c(OC)n1 | 169%
39 | CC(C)(C(=O)NCCS(N)(=O)=O)c1cccc(Br)c1 | -14.63%
40 | CCOc1ccc(C2CC(=O)NCc3nc(N)sc32)cc1CO (stereo not drawn) | 4.923%
41 | CN(C)c1ncc(-c2ccc(F)cc2)c(C2CNCCO2)n1.Cl (stereo not drawn) | 112.1%
42 | CN(C)Cc1cc(=O)n2c(n1)CN(Cc1ccco1)CCC2 | 2.843%
43 | Cc1ncc(CN(C)C(=O)Nc2cccc(CN3CCOC3=O)c2)s1 | 6.587%
44 | N#Cc1cccc(N2CCCC3(C2)CN(c2ncc(F)cn2)CCO3)n1.O=C(O)C(F)(F)F (stereo not drawn) | -18.06%
45 | CN1CCCc2cc(CNC(=O)c3ccc(-n4cnnc4)cc3)ccc21 | 119.3%
46 | COc1ccc(CNC2(Cc3cc(CC(C)C)on3)COC2)cc1 | 1.284%

Row | SMILES | Percent Effect
47 | Cc1ncc(CNCC2CCCN2c2cccnn2)s1 (stereo not drawn) | 6.124%
48 | O=C(Cc1ccccc1)N1CCOC(c2nc(-c3ncccn3)no2)C1 (stereo not drawn) | 104.4%
49 | Cc1cccc(CN2C[C@@H](F)[C@@H](OCc3nc4ccccc4[nH]3)C2)n1 | -1.113%
50 | O=c1[nH]nc2c(S(=O)(=O)N3CCN(c4ccc(F)cc4)CC3)cccn12 | 130.4%
51 | O=C(Nc1ccccc1OCC(F)F)N[C@@H]1C=C[C@H](CO)C1 | -12.74%
52 | COc1ncccc1CN1CCC2(CC1)CN(c1ccccn1)CCO2.O=C(O)C(F)(F)F.O=C(O)C(F)(F)F.O=C(O)C(F)(F)F | 8.158%
53 | COc1cccc(Cc2nnc(SC3CCOC3=O)o2)c1 (stereo not drawn) | -7.418%
54 | Cc1nn2c(N3CCC(O)C3)cc(-c3ccccc3)nc2c1C (stereo not drawn) | 3.691%
55 | Cc1cc(CNC(=O)N2CCN(Cc3ccccc3)C[C@H]2C)on1 | -6.347%
56 | Cn1cc(NC(=O)N2CCC(NS(C)(=O)=O)CC2)ccc1=O | -4.185%
57 | O=C(CNc1nc(C(F)(F)F)cs1)N1CCc2sccc2C1 | 8.259%
58 | Cc1cn2c(n1)C(CNCc1cnn3ccccc13)CCC2 (stereo not drawn) | 10.2%
59 | Cc1ccc(CN(C)C(=O)CN2CCCC2Cn2cncn2)cc1 (stereo not drawn) | -14.18%
60 | O=C(O)C(F)(F)F.O=C([C@H]1CC[C@@H]2[C@@H](CCN2Cc2ccsc2)O1)N1CCOCC1 | -4.642%
61 | Cc1cc(C#N)ccc1S(=O)(=O)NCc1cnc(N(C)C)n1C | -10.13%
62 | COCCn1cc(C(=O)N2CCCC2c2cccs2)c2ccccc21 (stereo not drawn) | 20.58%
63 | Cc1ncc(CN2CCCC2)c2cc(C(=O)c3ccc(Br)cc3)oc12.Cl | 139.8%
64 | O=C(c1ccccn1)N1CCC(Oc2ncccc2Cl)CC1 | 6.011%
65 | CCN(Cc1cnn(C)c1)C(=O)c1ccccc1O | -0.8063%
66 | N[C@H]1CN(C(=O)CCc2ccccn2)C[C@@H]1c1ccccc1 | 8.322%
67 | CCc1cc(N2CCC(NCCc3nc(C)c(C)s3)CC2)nc(C)n1 | 99.23%
68 | Cc1nn(-c2ccccc2)cc1C(=O)N1CCCC(n2cccn2)C1 (stereo not drawn) | 7.584%
